Assay results as given in the supplement of paper PMC7411054.
Where a name gives a salt, the structure may show the parent alone. A number with no mark means an inactive call.

System: A549-CANX-COX4
Test: phenotypically active (imaging signature differs from DMSO and reproducible) at any of 0.3-9 uM (binary (1 = active, 0 = inactive)); higher = active
Conditions: treatment time: 24 h
Outline: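 Each of fifteen gene-edited A549, HepG2 and WPMY1 reporter lines, marked with BFP for segmentation and GFP and RFP/FusionRed, was treated in four wells at 0.3, 1, 3 or 9 µM for 24 h prior to live imaging. Normalisation of per-well live-cell features used solvent control wells. Deviation needed ≥3 of 4 wells beyond the 95th percentile of control Euclidean distances, and reproducibility needed a median replicate Pearson correlation above the 95th percentile of non-replicates. Both were required for phenotypic activity.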

SMILES | phenotypically active
CC/C(=C(\CC)c1ccc(O)c(CN(CC)CC)c1)c1ccc(O)c(CN(CC)CC)c1 | 0
CNCCC(Oc1ccc(C(F)(F)F)cc1)c1ccccc1 (centres undefined) [fluoxetine] | 0
Cn1cc(C2=C(c3ccc(Cl)cc3Cl)C(=O)NC2=O)c2ccccc21 | 0
CC(C)COCC(CN(Cc1ccccc1)c1ccccc1)N1CCCC1 (centres undefined) [bepridil] | 0
COc1cc(OC)c2cc(-c3ccncc3)cnc2c1 [DMPQ dihydrochloride] | 0
O=C(NOCC1CC1)c1ccc(F)c(F)c1Nc1ccc(I)cc1Cl | 0
Cn1cc(CCn2cnc(-c3cnn(C)c3)c2-c2ccc(C#N)cc2)cn1 | 0
COc1ccc(CCNCc2ccc(OCc3ccc(Cl)nc3)c(OC)c2)cc1OC [SBE 13 hydrochloride] | 0
O=C(O)Cc1cccc(OCCCN(Cc2cccc(C(F)(F)F)c2Cl)CC(c2ccccc2)c2ccccc2)c1 [GW 3965 hydrochloride] | 1 (active)
N#C/C(=C(/N)Sc1ccc(N)cc1)c1ccccc1C(F)(F)F | 0
CCOP(=O)(OCC)C(=Cc1cc(C(C)(C)C)c(O)c(C(C)(C)C)c1)P(=O)(OCC)OCC | 0
O=C([C@H](Cc1cccc(C(F)(F)F)c1)NS(=O)(=O)c1cc(F)c2c(c1)CCNC2)N1CCCC1 [(S)-PFI 2 hydrochloride] | 0
Cc1noc(C)c1Cn1cc(C#N)c2cc(Oc3ccc(NC(=O)[C@@H]4CCCN4)cc3)ccc21 | 0
CCCS(=O)(=O)Nc1ccc(F)c(C(=O)c2c[nH]c3ncc(Cl)cc23)c1F | 0
COc1c(C=O)c(O)cc2c1C(=O)c1ccccc1C2=O [Damnacanthal] | 0
COc1ccc(CNC(=O)Nc2ncc([N+](=O)[O-])s2)cc1 | 0
CC(C)(C)c1ccc2cc(C#N)c(C#N)cc2c1 | 0
C[C@H]1Oc2cc(cnc2N)-c2c(nn(C)c2C#N)CN(C)C(=O)c2ccc(F)cc21 | 0
CC(C)OC(=O)c1cc2c(OCC(O)CNC(C)(C)C)cccc2[nH]1 (centres undefined) | 0
COc1ccccc1OCCNCC(O)COc1cccc2[nH]c3ccccc3c12 (centres undefined) [Carvedilol] | 0

SMILES | phenotypically active
CCCCOc1cc(C(=O)NCCN(CC)CC)c2ccccc2n1 [cinchocaine] | 0
O=S(=O)(c1cccc2cnccc12)N1CCCNCC1 [fasudil] | 0
Clc1ccccc1C(c1ccccc1)(c1ccccc1)n1ccnc1 [Clotrimazole] | 0
CSc1ccc2c(c1)N(CCC1CCCCN1C)c1ccccc1S2 (centres undefined) [thioridazine] | 0
CCCNCC(O)COc1ccccc1C(=O)CCc1ccccc1 (centres undefined) [propafenone] | 0
O=C(O)[C@@H]1[C@H]2C[C@H]3c4[nH]c5ccccc5c4CCN3C[C@@H]2CC[C@@H]1O [Yohimbinic acid monohydrate] | 0
COc1cc(N2CCC(N)CC2)ccc1Nc1ncc(Cl)c(-c2c[nH]c3ccccc23)n1 | 0
COc1cc2ncnc(Nc3ccc(Cl)cc3F)c2cc1OC | 0
Cc1noc(C)c1-c1ccc2c(c1)nc(CCc1ccc(OCCCN(C)C)cc1)n2CCN1CCOCC1 | 0
Cc1ccc(NC(=O)c2cccc(N(C)C)c2)cc1NC(=O)c1ccc(O)cc1 | 0
Cc1cc(Nc2ccc(NC(=O)c3ccc(Nc4ccnc5ccccc45)cc3)cc2)nc(N)n1 | 0
Cc1ccc(NC2=CC(=O)c3sc(C)nc3C2=O)cc1 [Ryuvidine] | 0
C[C@]1(O)C[C@@H](c2nc(-c3ccc4ccc(-c5ccccc5)nc4c3)c3c(N)nccn32)C1 [linsitinib] | 0
COc1cc2c(cc1OCCCN1CCCC1)N=C(N)C21CCC1 | 0
O=C(O)C[C@H](O)C[C@H](O)/C=C/c1c(C2CC2)nc2ccccc2c1-c1ccc(F)cc1 [Pitavastatin calcium] | 0
CC#CC(=O)N1CCC[C@H]1c1nc(-c2ccc(C(=O)Nc3ccccn3)cc2)c2c(N)nccn12 [acalabrutinib] | 0
NC(=O)c1cccc(-c2cc(Nc3ccc(OC(F)(F)F)cc3)ncn2)c1 | 0
CN1[C@@H]2CC[C@H]1C[C@@H](OC(c1ccccc1)c1ccccc1)C2 [benztropine] | 0
NS(=O)(=O)c1nn2cc(-c3ccccc3)nc2s1 | 0
